From PubChem
The list is not random: actives were taken first. Their share in the collection is about 2.4%.
HSF1 inhib – HSF1 inhibitors in luciferase reporter cells, primary screen, cell-based, NIH3T3, luminescence. AID 2098, 2009. NIH3T3-HGL HSE-luciferase, MG132-induced, luminescence 8 h; stronger effect = lower value. 0.77% of 300,000 active. activity change, negative = inhibition, % at 7.5 µM (by protocol);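 active = more than half of replicate wells show activity change below -50%, luminescence cut by over half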;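 also: luciferase reports HSF-1 transcriptional activity via heat shock element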
HSP90 inh – HSP90 inhibitors, primary screen, cell lysate, luminescence; Rabbit reticulocyte lysate, luciferase refolding luminescence, 3 h; AID 1789, 2009; inhibition, % at 5.6 µM; 0.91% of 290,000 active; Heat shock protein HSP 90 (rabbit reticulocyte lysate; luciferase refolding);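 active = inhibition above the screen-wide mean plus 3 SD, computed separately per campaign, cut at about 16% in these data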;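 also: inhibitors lower the luminescence because luciferase stays unfolded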
TRAIL sens C8 – viability loss with TRAIL in NB7+C8 cells, primary screen, TRAIL sensitizer project, cell-based, ATPlite luminescence. inhibition (viability loss, TRAIL sensitization), % at 10 µM. 1% of 360,000 active. AID 624354, 2012;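 active = compounds causing at least 50% loss of cell viability in the single-dose screen, relative to plate controls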
PPC-1+TRAIL kill – compounds killing PPC-1 cancer cells with TRAIL present, primary screen, TRAIL potentiator project, ATPLite luminescence, uHTS; AID 1443, 2008; cell killing (% activity), % at 4 µM or 5 µM; 0.41% of 220,000 active; PPC-1 cells + TRAIL, ATPLite viability luminescence;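 active = cell killing above 50% in the first pass at 4 µM, then a duplicate retest at 5 µM averaging 50% or more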
STAT3 blocker – IL-6 driven STAT3 reporter inhibitors, primary screen, U3A cells, luciferase, luminescence, MLSCN library. IL-6 STAT3-luciferase reporter; host cell line lacks STAT1. inhibition, % at 5.5 µM. 0.89% of 190,000 active;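 active = inhibition above the mean inhibition across all screened compounds plus 3 SD, cut at about 44% in these data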
STAT1 blocker – STAT1 signaling inhibitors, primary screen, cell-based, HTS, luciferase reporter. NIH 3T3 STAT1-luciferase reporter, IFN-gamma, luminescence. inhibition, % at 5.5 µM. 0.35% of 200,000 active;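 active = inhibition above a set limit, the mean inhibition across all tested compounds plus 3 SD, cut at about 34% in these data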
A number is an active result.

What do the screens show for `Cc1cc(-c2nc3ccccc3s2)ccc1N`?
TRAIL sens C8: 72.4

How did C=CCNC(=O)c1ccc(NC(=O)C2=CSCCO2)cc1 do in these assays?
HSF1 inhib: inactive; HSP90 inh: 17; TRAIL sens C8: inactive

How did O=C(N/N=C/c1cc2c(cc1Br)OCO2)c1ccccn1 do in these assays?
HSF1 inhib: inactive; HSP90 inh: inactive; TRAIL sens C8: inactive; PPC-1+TRAIL kill: inactive

How did CC1(C(=O)NS(=O)(=O)c2cccs2)CCN1C(=O)C1CCCCC1 (centres undefined) do in these assays?
TRAIL sens C8: inactive

Results for COc1ccc(-c2csc(/C(C#N)=C(\O)CSc3nccn3C)n2)cc1OC ?
HSF1 inhib: -88; HSP90 inh: inactive; TRAIL sens C8: inactive; PPC-1+TRAIL kill: inactive; STAT3 blocker: inactive; STAT1 blocker: inactive

Results for Cc1cccc(C(=O)NC2CCN(C(=O)Nc3ccccc3C)CC2)c1 ?
HSF1 inhib: inactive; HSP90 inh: inactive; TRAIL sens C8: inactive; PPC-1+TRAIL kill: inactive; STAT3 blocker: inactive; STAT1 blocker: inactive

How did COc1ccc(O)c(/C=N/NC(=S)Nc2cccnc2)c1 do in these assays?
HSF1 inhib: inactive; HSP90 inh: inactive; TRAIL sens C8: 65.3; PPC-1+TRAIL kill: inactive; STAT3 blocker: inactive; STAT1 blocker: inactive

Results for OC(COc1c(F)cc(Br)cc1F)CN1CCN(c2ccc(F)cc2)CC1 (centres undefined) ?
HSF1 inhib: -87; HSP90 inh: inactive; TRAIL sens C8: inactive; PPC-1+TRAIL kill: inactive; STAT3 blocker: inactive; STAT1 blocker: inactive

How did CC(C)O/C(=N\S(=O)(=O)c1ccc(Cl)cc1)c1ccccc1 do in these assays?
HSF1 inhib: inactive; HSP90 inh: inactive; TRAIL sens C8: inactive; PPC-1+TRAIL kill: inactive; STAT3 blocker: inactive; STAT1 blocker: inactive

Results for COc1ccc(CC(=O)Nc2cccc(-c3nnc(-c4ccc(C)cc4)o3)c2)cc1OC ?
HSF1 inhib: inactive; HSP90 inh: inactive; TRAIL sens C8: 90.1; PPC-1+TRAIL kill: inactive; STAT3 blocker: inactive; STAT1 blocker: inactive

Results for Cc1occc1C(=O)N/N=C/c1ccc(-c2ccccc2)cc1 ?
HSF1 inhib: inactive; HSP90 inh: 45.3; TRAIL sens C8: inactive

Results for C=C(C)CSc1nnc2n(Cc3ccccc3)c(=O)c3c4c(sc3n12)CCC4 ?
HSF1 inhib: inactive; HSP90 inh: inactive; TRAIL sens C8: 85; PPC-1+TRAIL kill: inactive; STAT3 blocker: inactive; STAT1 blocker: inactive

What do the screens show for `COc1cccc2sc3ccc(C#Cc4ccc(N)cc4)cc3c(=O)c12`?
HSF1 inhib: inactive; HSP90 inh: inactive; TRAIL sens C8: inactive

How did CCCCCCCCN1C(=O)[C@H](CC(=O)NCc2ccc(OC)c(OC)c2)C[C@@]2(C(=O)OC)CC(C)(C)CC=C12 do in these assays?
TRAIL sens C8: inactive

What do the screens show for `CC(=O)Nc1ccc(C(=O)N2CCCC(c3cc(C(=O)NCc4ccccc4)no3)C2)cc1` (centres undefined)?
TRAIL sens C8: inactive

How did CC1CCCN(C(=O)C2CCN(S(=O)(=O)c3ccc4c(c3)CC(C)N4C(=O)C3CC3)CC2)C1 (centres undefined) do in these assays?
HSF1 inhib: -68; HSP90 inh: inactive; TRAIL sens C8: inactive

Results for O=S1(=O)CCN(Cc2cccnc2)CC1 ?
TRAIL sens C8: inactive

Results for Cc1ccccc1SCC(=O)NCC1(N2CCCCC2)CCCCC1 ?
TRAIL sens C8: inactive

Results for CC(C)(C)c1ccc2c(c1)C(=O)c1ccccc1C2=O ?
HSF1 inhib: inactive; HSP90 inh: inactive; TRAIL sens C8: 56; PPC-1+TRAIL kill: inactive; STAT3 blocker: inactive; STAT1 blocker: inactive

How did CCCCCCCCCCCCCCCC[N+](C)(C)CC do in these assays?
HSF1 inhib: inactive; TRAIL sens C8: 92

Results for Cc1[nH]n(-c2ccccc2)c(=O)c1/C=N\NC(=O)C1COc2ccccc2O1 (centres undefined) ?
HSF1 inhib: inactive; HSP90 inh: inactive; TRAIL sens C8: 84.9; PPC-1+TRAIL kill: 72.5; STAT3 blocker: inactive; STAT1 blocker: inactive

How did Cc1[nH]n(CCC#N)c(=O)c1CC(=O)N1CCN(c2ccccc2)CC1 do in these assays?
HSF1 inhib: -54; HSP90 inh: inactive; TRAIL sens C8: inactive; PPC-1+TRAIL kill: inactive; STAT3 blocker: inactive; STAT1 blocker: inactive

How did Cc1cccc(CN2[C@H](COCc3ccccc3)C=CS2(=O)=O)c1 do in these assays?
TRAIL sens C8: inactive

How did COc1ccc(NC(=O)c2cc(C3CCCCN3S(=O)(=O)c3cccs3)on2)c(C)c1 (centres undefined) do in these assays?
TRAIL sens C8: inactive

How did COc1ccc2c(CN3CCCCCCC3)cc(=O)oc2c1 do in these assays?
TRAIL sens C8: inactive

How did COc1cc(C(=O)N(C)C2CCCN(Cc3ccccc3F)C2)cc(OC)c1OC (centres undefined) do in these assays?
HSF1 inhib: -77; HSP90 inh: inactive; TRAIL sens C8: inactive

What do the screens show for `COc1cccc(NC(=O)CSc2nnc(Cc3cccn3C)n2-c2ccc(F)cc2)c1`?
HSF1 inhib: inactive; HSP90 inh: inactive; TRAIL sens C8: inactive; PPC-1+TRAIL kill: inactive; STAT3 blocker: inactive; STAT1 blocker: inactive

What do the screens show for `Cc1nn(-c2ccccc2)c2c1C(c1c(C)[nH]c(C#N)c1C)C(C#N)=C(N)O2` (centres undefined)?
HSF1 inhib: inactive; HSP90 inh: 36; TRAIL sens C8: inactive; PPC-1+TRAIL kill: inactive; STAT3 blocker: inactive; STAT1 blocker: inactive

Results for O=C(NCc1ccco1)c1ccc2nc([C@@H]3O[C@H](CO)[C@H](O)[C@H](O)[C@H]3O)[nH]c2c1 ?
TRAIL sens C8: inactive

How did Cc1occc1C(=O)N/N=C/c1ccc(OCc2ccccc2)cc1 do in these assays?
HSF1 inhib: inactive; HSP90 inh: inactive; TRAIL sens C8: inactive; PPC-1+TRAIL kill: inactive

What do the screens show for `CCOC(=O)c1cc2ccccc2n1C1CCN(CCc2ccccc2)CC1`?
TRAIL sens C8: inactive

How did Cc1ccccc1NC(=O)COC(=O)c1ccc(S(C)(=O)=O)c([N+](=O)[O-])c1 do in these assays?
HSF1 inhib: -93.0; HSP90 inh: inactive; TRAIL sens C8: inactive; PPC-1+TRAIL kill: inactive; STAT3 blocker: inactive; STAT1 blocker: inactive

What do the screens show for `Cc1cc(=O)n2nc(-c3ccc(C(F)(F)F)cc3)sc2n1`?
HSF1 inhib: -69.7; HSP90 inh: inactive; TRAIL sens C8: inactive; PPC-1+TRAIL kill: inactive; STAT3 blocker: inactive; STAT1 blocker: inactive

Results for O=C1c2c(-c3ccc(Br)cc3)noc2CCN1Cc1cn(-c2ccc(Cl)cc2)nn1 ?
TRAIL sens C8: inactive

Results for COc1ccc2c(=O)cc(-c3ccccc3)n(C)c2c1 ?
HSP90 inh: inactive; TRAIL sens C8: 55; PPC-1+TRAIL kill: inactive; STAT3 blocker: inactive; STAT1 blocker: inactive

What do the screens show for `CCOC(=O)c1sc(NC(=O)c2sccc2C)cc1C`?
HSF1 inhib: inactive; HSP90 inh: inactive; TRAIL sens C8: inactive; PPC-1+TRAIL kill: inactive; STAT3 blocker: inactive; STAT1 blocker: inactive
